Measurements reported in PubChem BioAssay (NCATS).
Results filed as inconclusive are left out. Where a call stands in place of a potency, no number is given. Activity calls are given as the source filed them. The call rests on the fitted dose curve; in most records, active means well fitted inhibition curve with a large enough effect; inconclusive means small, poorly fitted or top-dose-only effect; inactive means flat fitted curve, though single readings scatter.

Assays:
Assay in all cases: qHTS profiling for inhibitors of Plasmodium falciparum proliferation (AID 504749); further: nearly all actives have a fitted effect of over 60% in size
Settings in all cases: P. falciparum in erythrocytes, SYBR Green DNA, 72 h; series mostly up to 28.7 µM
[1] = tested on: CP250
How it was run: (§1)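 Three-day growth assay of blood-stage parasites in erythrocytes (0.3% parasitemia, 2.5% hematocrit) at 37 C, 5% CO2, quantified by SYBR Green DNA staining after overnight detergent lysis.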

[2] = tested on: CP252
How it was run: as §1

[3] = tested on: CP260
How it was run: as §1

[4] = tested on: CP262
How it was run: as §1

[5] = tested on: CP265
How it was run: as §1

[6] = tested on: CP266
How it was run: as §1

[7] = tested on: CP268
How it was run: as §1

[8] = tested on: CP269
How it was run: as §1

[9] = tested on: CP286
How it was run: as §1

[10] = tested on: CP291
How it was run: as §1

[11] = tested on: CP297
How it was run: as §1

[12] = tested on: CP305
How it was run: as §1

[13] = tested on: CP315
How it was run: as §1

[14] = tested on: CP335
How it was run: as §1

[15] = tested on: DFO2036
How it was run: as §1

[16] = tested on: CP256
How it was run: as §1

[17] = tested on: CP325
How it was run: as §1

[18] = tested on: CP329
How it was run: as §1

[19] = tested on: DIV14
How it was run: as §1

[20] = tested on: DIV17
How it was run: as §1
Potency means the concentration at half of the fitted maximal effect.

| Structure (SMILES) | Potency [1] | Potency [2] | Potency [3] | Potency [4] | Potency [5] | Potency [6] | Potency [7] | Potency [8] | Potency [9] | Potency [10] | Potency [11] | Potency [12] | Potency [13] | Potency [14] | Potency [15] | Potency [16] | Potency [17] | Potency [18] | Potency [19] | Potency [20] |
| --- | --- | --- | --- | --- | --- | --- | --- | --- | --- | --- | --- | --- | --- | --- | --- | --- | --- | --- | --- | --- |
| C#C[C@]1(O)CC[C@@H]2[C@H]3CCC4=CC(=O)CC[C@H]4[C@H]3C(=C)C[C@@]21CC | inactive | inactive | inactive | inactive | inactive | 0.301 µM (active) | 0.426 µM (active) | 0.536 µM (active) | inactive | 0.426 µM (active) | 0.536 µM (active) | 0.426 µM (active) | 0.478 µM (active) | inactive | inactive |  |  |  |  |  |
| CN(C)C(=O)CCSC(SCCC(=O)O)c1cccc(/C=C/c2ccc3ccc(Cl)cc3n2)c1 (centres undefined) | inactive |  |  | inactive | inactive | inactive | inactive | inactive |  | inactive |  | inactive | inactive |  |  | inactive | inactive | inactive |  |  |
| Cn1c(=O)c2c(ncn2CCOC(=O)C(C)(C)Oc2ccc(Cl)cc2)n(C)c1=O | inactive |  | inactive | inactive |  | inactive | inactive | inactive | inactive | inactive | inactive | inactive | inactive | inactive |  |  | inactive | inactive | inactive | inactive |
| CCCOc1cc(N)ccc1C(=O)OCCN(CC)CC | inactive | inactive | inactive | inactive | inactive | inactive | inactive |  | inactive | inactive |  | inactive |  |  | inactive |  |  | inactive | inactive | inactive |
| C/C(=C\C(=O)OCCCCCCCCC(=O)O)C[C@@H]1OC[C@H](C[C@@H]2O[C@H]2[C@@H](C)[C@H](C)O)[C@@H](O)[C@H]1O |  |  |  |  |  |  |  | 0.239 µM (active) |  |  |  |  |  | 0.151 µM (active) |  | 0.316 µM (active) |  |  |  |  |
| O=C(O[C@H]1CN2CCC1CC2)N1CCc2ccccc2[C@@H]1c1ccccc1 | inactive | inactive | inactive | inactive | inactive | inactive | inactive |  | inactive | inactive | inactive | inactive | inactive |  | inactive |  | inactive | inactive | 3.79 µM (active) | 4.26 µM (active) |
| O=P(O)(O)OP(=O)(O)O | inactive |  | inactive | inactive |  | inactive | inactive | inactive | inactive | inactive | inactive | inactive | inactive | inactive | inactive | inactive | inactive | inactive |  |  |
| CCN(CC)CCC(=O)N1c2ccccc2Sc2ccc(Cl)cc21 |  |  | 8.91 µM (active) |  |  |  |  |  |  |  |  |  |  |  |  | 11.2 µM (active) |  |  | 5.36 µM (active) | 8.49 µM (active) |
| CC(C)(C)CC(C)(C)c1ccc(OCCO)cc1 | inactive | inactive | inactive | inactive | inactive | inactive | inactive | inactive | inactive | inactive | inactive | inactive |  | inactive | inactive |  | inactive | inactive | inactive | inactive |
| NC(=S)N=Nc1ccc(NN=C(N)N)cc1 |  | 8.91 µM (active) | 7.94 µM (active) | 6.01 µM (active) | 12.6 µM (active) |  | 9.53 µM (active) | 6.75 µM (active) | 4.47 µM (active) | 8.49 µM (active) | 9.53 µM (active) | 7.57 µM (active) | 8.49 µM (active) | 8.49 µM (active) | 5.01 µM (active) | 1.58 µM (active) | 10.7 µM (active) | 7.57 µM (active) | 6.01 µM (active) | 7.57 µM (active) |
| Cc1ncc(C[n+]2csc(CCOP(=O)(O)O)c2C)c(N)n1 |  | inactive | inactive | inactive | inactive | inactive | inactive | inactive | inactive | inactive | inactive | inactive | inactive | inactive | inactive | inactive | inactive | inactive | inactive | inactive |
| CC[C@H]1OC(=O)[C@H](C)[C@@H](O[C@H]2C[C@@](C)(OC)[C@@H](O)[C@H](C)O2)[C@H](C)[C@@H](O[C@@H]2O[C@H](C)C[C@H](N(C)C)[C@H]2O)[C@](C)(O)C[C@@H](C)CN(C)[C@H](C)[C@@H](O)[C@]1(C)O |  | 4.47 µM (active) |  |  | 10 µM (active) |  |  | 1.51 µM (active) | 3.98 µM (active) |  | 5.36 µM (active) |  |  | 5.36 µM (active) | 5.01 µM (active) | 2.24 µM (active) |  |  |  |  |
| O=C(CCCN1CCN2CCCC2C1)c1ccc(F)cc1 (centres undefined) | inactive | inactive |  | inactive |  | inactive | inactive | inactive | inactive | inactive |  | inactive | inactive | inactive | inactive |  | inactive | inactive |  |  |
| CC[C@H]1OC(=O)[C@H](C)[C@@H](O[C@H]2C[C@@](C)(OC)[C@@H](O)[C@H](C)O2)C(C)[C@@H](O[C@@H]2O[C@H](C)C[C@H](N(C)C)[C@@H]2O)[C@](C)(OC)C[C@@H](C)C(=O)[C@H](C)[C@@H](O)[C@]1(C)O (some centres undefined) |  | inactive | 5.62 µM (active) |  | inactive | inactive | inactive | inactive | 8.91 µM (active) | inactive |  | inactive | inactive | 6.75 µM (active) | inactive | 1.26 µM (active) |  |  | inactive | inactive |
